Where “and” joins values, the source holds several entries; their conditions need not be identical. Equal values may be shown once. Compounds without any hit were thinned out: in the full panel of roughly 83,000, 20% have a hit.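 Treatment: one concentration, 48 hours, 96-well format. Scoring: percent growth, with anything below 10 considered active.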 A number with no mark means an inactive call. Calls of active or inactive are those of the source.

Some test systems named below: DU-145 prostate; K-562 leukemia; MALME-3M melanoma; MDA-MB-231 breast; RXF 393 renal; SF-268 CNS; SF-295 CNS; SF-539 CNS; UACC-257 melanoma; M14 melanoma.
What all share (experiment): NCI-60 one-dose screen, 48 h (100 = growth as untreated, 0 = no growth, -100 = all killed)
Holding throughout (conditions): 10 µM unless noted

Regarding `COc1cc(/C=C/C(=O)c2ccc(NC(=O)CSc3nnc(-c4cc(-c5ccccc5)nc5ccccc45)n3-c3ccccc3)cc2)cc(OC)c1OC`, the growth in the test on DU-145 prostate was 83.7%; in the test on K-562 leukemia it was 49.7%; with MALME-3M melanoma, 94.6%; with MDA-MB-231 breast it was 64.2%; in the test with RXF 393 renal it was 94.1%; in the test with SF-268 CNS, 90.8%. Moreover, the growth with SF-295 CNS is 96.6%; in the test with SF-539 CNS it was 88.3%; with UACC-257 melanoma it was 109%; with M14 melanoma, 94.5%.

Regarding `Cc1ccc(-c2nc3nc(-c4ccc(Cl)cc4)nc(N4CCCNCC4)c3o2)cc1`, the growth with DU-145 prostate is -21.9% (active); with K-562 leukemia it was -56.7% (active); with MALME-3M melanoma, 91.8%; in the test on MDA-MB-231 breast it was -75.7% (active); with RXF 393 renal, 80.2%; with SF-268 CNS it was 97%. The growth is 85.3% in the test with SF-295 CNS, -96.1% (active) in the test with SF-539 CNS, 103% in the test on UACC-257 melanoma and -75.9% (active) in the test on M14 melanoma.

Consider `COc1ccc2c(c1)oc1c(C)c3c(c(C)c12)C(=O)N(Nc1ccccc1)C3=O`, for which the growth in the test on DU-145 prostate is 97.4%; in the test with K-562 leukemia, 101%; in the test on MALME-3M melanoma, 99.5%; in the test with MDA-MB-231 breast it was 105%; in the test with RXF 393 renal, 116%; with SF-268 CNS, 100%. For the same compound, the growth with SF-295 CNS was 97.1%; in the test with SF-539 CNS, 95.1%; in the test with UACC-257 melanoma, 109%; with M14 melanoma it was 95.3%.

For the compound `O/N=C(/c1ccccc1)c1ccc2c3c(cccc13)CC2`, the growth with DU-145 prostate is 107% and 105%; in the test on K-562 leukemia, 42.4% and 34.2%; in the test with MALME-3M melanoma it was 87.6% and 91.9%; in the test with MDA-MB-231 breast, 82.7% and 82.1%; with RXF 393 renal it was 81.9% and 64.7%; in the test on SF-268 CNS, 105% and 94.6%. For the same compound, the growth in the test on SF-295 CNS was 82.1% and 83.3%; in the test with SF-539 CNS, 111% and 90.5%; in the test on UACC-257 melanoma it was 83.2% and 87.2%; in the test on M14 melanoma, 95.3% and 90.9%.

Consider `Nc1nc(N)c2c(n1)NC(c1ccc(Cl)cc1)CC(c1cccc(Nc3ccncc3)c1)=N2` (stereo not given), for which the growth in the test with DU-145 prostate was 70%; in the test with K-562 leukemia it was 27%; in the test with MALME-3M melanoma, 57%; in the test on MDA-MB-231 breast, 49.8%; in the test on RXF 393 renal, 49.2%; in the test on SF-268 CNS it was 61.7%. For the same compound, the growth with SF-295 CNS was 64.5%; in the test with SF-539 CNS, 63.5%; in the test with UACC-257 melanoma, 52.3%; in the test with M14 melanoma, 35.4%.

On to `COc1ccc(-c2nnc3n(C)c(=O)c4ccccc4n23)cc1O`, for which the growth in the test on DU-145 prostate was 27.1%; with K-562 leukemia it was 9.1% (active); in the test on MALME-3M melanoma, 70.8%; with MDA-MB-231 breast, 36.4%; with RXF 393 renal, -11.7% (active); with SF-268 CNS, 54.1%. For the same compound, the growth with SF-295 CNS is 11.6%; with SF-539 CNS it was -3.83% (active); in the test on UACC-257 melanoma, 49.8%; in the test with M14 melanoma, 3.13% (active).

For `Cn1cc(-c2csc(-c3cn(CCOC(N)=O)c4ccccc34)n2)c2cccnc21`, the growth is 103% in the test with DU-145 prostate; 27.3% in the test on K-562 leukemia; 66.4% in the test with MALME-3M melanoma; 80.4% with MDA-MB-231 breast; 91.4% in the test on RXF 393 renal; 95.8% with SF-268 CNS. Further, the growth is 86.2% with SF-295 CNS, 92.7% with SF-539 CNS, 88% in the test with UACC-257 melanoma and 71.1% in the test with M14 melanoma.

On to `Cc1ccc(-c2nc(SCC(=O)c3ccc(C#N)cc3)[nH]c(=O)c2C#N)cc1`, for which the growth in the test on DU-145 prostate is 102%; in the test with K-562 leukemia, 96.3%; with MALME-3M melanoma it was 99.2%; in the test on MDA-MB-231 breast, 100%; with RXF 393 renal it was 117%; with SF-268 CNS it was 96%. Also, the growth in the test with SF-295 CNS was 103%; in the test with SF-539 CNS, 92.2%; in the test with UACC-257 melanoma it was 100%; in the test on M14 melanoma, 96.7%.

In the case of `C=C(CNCCc1ccc(O)cc1)[C@@H]1CC[C@]2(CO)CC[C@]3(C)[C@H](CC[C@@H]4[C@@]5(C)CCC(NCCc6ccc(O)cc6)C(C)(C)[C@@H]5CC[C@]43C)[C@@H]12` (stereo not given in full), the growth with DU-145 prostate was -98.6% (active); with K-562 leukemia it was -72.9% (active); in the test with MALME-3M melanoma, -88.2% (active); in the test on MDA-MB-231 breast it was -87.1% (active); in the test with RXF 393 renal, -91.2% (active); in the test with SF-268 CNS, -81.5% (active). In addition, the growth was -92.9% (active) with SF-295 CNS, -88.2% (active) with SF-539 CNS, -80.5% (active) in the test on UACC-257 melanoma and -85.4% (active) in the test on M14 melanoma.

As for `COCCn1cc(-c2nc(-c3cn(CCOC)c4ncccc34)cs2)c2ccccc21`, the growth with DU-145 prostate is 97.1%; with K-562 leukemia it was 119%; with MALME-3M melanoma it was 88.6%; in the test on MDA-MB-231 breast, 49%; in the test on RXF 393 renal, 76.1%; in the test with SF-268 CNS, 83.3%. Moreover, the growth is 91.4% in the test on SF-295 CNS, 79.4% in the test with SF-539 CNS, 88% in the test with UACC-257 melanoma and 99.9% in the test on M14 melanoma.

As for `Cc1ccc(NC(=O)N/C(N)=N/c2nc(=O)c3ccccc3s2)cc1`, the growth with DU-145 prostate was 108%; with K-562 leukemia, 57%; in the test on MALME-3M melanoma, 93.9%; in the test on MDA-MB-231 breast it was 86%; in the test on RXF 393 renal it was 99%; in the test on SF-268 CNS it was 102%. Besides, the growth in the test on SF-295 CNS is 101%; in the test on SF-539 CNS, 95.5%; with UACC-257 melanoma, 103%; in the test on M14 melanoma, 92.4%.

Take `C/C=C(\C)C(=O)N[C@H]1CC[C@]2(C)C3CC[C@@]4(C)C(CC[C@@H]4C(C)N(C)C)C3CCC2[C@H]1OC(C)=O` (stereo not given in full): the growth in the test on DU-145 prostate is 4.99% (active); in the test on K-562 leukemia it was 18%; in the test with MALME-3M melanoma, -68.6% (active); in the test on MDA-MB-231 breast, -32.3% (active); in the test on RXF 393 renal it was -61.5% (active); in the test on SF-268 CNS it was -84.6% (active). Besides, the growth is -66.9% (active) in the test on SF-295 CNS, -95.7% (active) with SF-539 CNS, -51.3% (active) in the test on UACC-257 melanoma and -64.1% (active) in the test on M14 melanoma.

Values taken from PubChem BioAssay (NCI).
